Results as given in PubChem BioAssay (NCI).
The panel holds about 79,000 compounds, 15% with a hit somewhere; the sample as a whole holds those more often. Calls of active or inactive are those of the source. Rule as the data show it: active = growth inhibition above about 70%; inactive = the rest.

Legend:
[1] = NCI Yeast Anticancer Drug Screen. Data for the rad52 strain (AID 147);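 also: 0% = growth of vehicle-treated control cultures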; settings: S. cerevisiae rad52 mutant growth inhibition, hits give high values
Procedure, shortened: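 DNA repair-defective yeast; compound exposure; growth scored against vehicle controls.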

[2] = NCI Yeast Anticancer Drug Screen. Data for the wt1 strain (AID 149);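 also: 0% = growth of vehicle-treated wt1 cultures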; settings: S. cerevisiae wt1 strain (SPY 50644) growth inhibition, hits give high values
Procedure, shortened: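 Growth inhibition read against vehicle controls after compound exposure of the wt1 yeast strain.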

[3] = NCI Yeast Anticancer Drug Screen. Data for the rad50EPP+ strain (AID 151);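 also: 0% = growth of vehicle-treated control cultures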; settings: S. cerevisiae rad50 mutant strain, hits give high values
Procedure, shortened: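 rad50EPP+ yeast treated with test compounds. Readout: growth vs vehicle control.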

[4] = NCI Yeast Anticancer Drug Screen. Data for the mgt1 strain (AID 153); settings: S. cerevisiae mgt1 mutant growth inhibition, hits give high values
Procedure, shortened: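 Growth inhibition relative to vehicle controls was scored for the mgt1 yeast strain after compound exposure.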

[5] = NCI Yeast Anticancer Drug Screen. Data for the rad50 strain (AID 155);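 also: 0% = growth of vehicle-only cultures of the same strain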; settings: S. cerevisiae rad50 strain growth inhibition, hits give high values
Procedure, shortened: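 Readout: growth inhibition relative to vehicle-treated cultures. Compound exposure was carried out in a genetically defined yeast strain deficient in DNA damage repair.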

[6] = NCI Yeast Anticancer Drug Screen. Data for the mec2-1 strain (AID 157); settings: S. cerevisiae mec2-1 strain, hits give high values
Procedure, shortened: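 Growth inhibition is read against vehicle-treated controls after compound exposure of the mec2-1 yeast strain, which is defective in DNA damage repair or cell cycle control.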

[7] = NCI Yeast Anticancer Drug Screen. Data for the rad14 strain (AID 159);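 also: 0% = growth of vehicle-treated control cultures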; settings: S. cerevisiae rad14 strain growth inhibition, hits give high values
Procedure, shortened: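 Growth inhibition vs vehicle controls; genetically altered yeast strain (DNA damage repair defect) treated with test compounds.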

[8] = NCI Yeast Anticancer Drug Screen. Data for the sgs1 mgt1 strain (AID 161);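 also: 0% = growth of cultures given vehicle only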; settings: S. cerevisiae sgs1 mgt1 strain, hits give high values
Procedure, shortened: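 Yeast cells carrying a defined DNA-repair defect were exposed to test compounds. Growth inhibition was measured relative to vehicle-treated controls.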

[9] = NCI Yeast Anticancer Drug Screen. Data for the CLN2oe strain (AID 163);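 also: 0% = growth of vehicle-only control cultures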; settings: S. cerevisiae CLN2oe strain, hits give high values
Procedure, shortened: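 Compound-treated yeast; growth vs vehicle ctrl = % inhibition. Genetically altered strain (cell-cycle control).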

[10] = NCI Yeast Anticancer Drug Screen. Data for the cln2 rad14 strain (AID 165);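 also: 0% = growth equal to vehicle treated cultures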; settings: S. cerevisiae cln2 rad14 strain, hits give high values
Procedure, shortened: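 Growth inhibition, relative to vehicle-treated controls, is the read-out. The test organism is a yeast strain with defined genetic alterations, cln2 rad14.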

[11] = NCI Yeast Anticancer Drug Screen. Data for the bub3 strain (AID 167); settings: S. cerevisiae bub3 mutant strain, hits give high values
Procedure, shortened: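 Readout: yeast growth inhibition, expressed relative to vehicle-only wells. The test organism is a mutant strain from a panel with lesions in DNA repair or checkpoint genes.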

[12] = NCI Yeast Anticancer Drug Screen. Data for the wt2 strain (AID 169);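 also: 0% = growth of vehicle-treated yeast cultures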; settings: S. cerevisiae wt2 strain growth inhibition, hits give high values
Procedure, shortened: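 Compound exposure of yeast; growth compared with vehicle controls; inhibition reported.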

[13] = NCI Yeast Anticancer Drug Screen. Data for the mlh1 strain (AID 171);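 also: 0% = growth of vehicle-treated control cultures of the same strain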; settings: S. cerevisiae mlh1 strain growth inhibition, hits give high values
Procedure, shortened: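 Compounds are applied to a genetically altered yeast strain, and its growth is compared with that of vehicle-treated cultures to give percent inhibition.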

[14] = NCI Yeast Anticancer Drug Screen. Data for the sgs1 strain (AID 173);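 also: 0% = growth of vehicle-only control cultures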; settings: S. cerevisiae sgs1 mutant, hits give high values
Procedure, shortened: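 Compounds applied to genetically altered yeast; growth compared with vehicle-treated cultures to give % inhibition.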

[15] = NCI Yeast Anticancer Drug Screen. Data for the mlh1 rad18 strain (AID 175); settings: S. cerevisiae mlh1 rad18 strain growth inhibition, hits give high values
Procedure, shortened: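 Cells of a genetically altered yeast strain, deficient in DNA damage repair, were treated with compound. Their growth was then compared with that of vehicle-treated cultures to give inhibition.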

[16] = NCI Yeast Anticancer Drug Screen. Data for the rad18 strain (AID 177); settings: S. cerevisiae rad18 mutant growth inhibition, hits give high values
Procedure, shortened: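 Compounds are applied to a repair-deficient yeast strain, and growth is compared with that of vehicle-treated cultures to give percent inhibition.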

[17] = at 5.0 µM (retest, dose inferred, filed as 0.5)
[18] = at 50.0 µM (retest, dose inferred, filed as 5.0)

Measured: growth inhibition

CCCCCCNCCCNc1c2cc(OC)ccc2nc2cccc([N+](=O)[O-])c12
inactive: [1]; at 1.2 µM 8% | [1]; at 3.7 µM 25% | [2]; at 1.2 µM 1% | [2]; at 3.7 µM 1% | [2]; at 11.0 µM 9% | [2]; at 33.0 µM 59% | [3]; at 1.2 µM 2% | [3]; at 3.7 µM 5% | [3]; at 11.0 µM 20% | [3]; at 33.0 µM 60% | [4]; at 1.2 µM 0% | [4]; at 3.7 µM 0% | [4]; at 11.0 µM 10% | [5]; at 1.2 µM 5% | [5]; at 3.7 µM 15% | [5]; [17] 35% | [5]; at 11.0 µM 66% | [6]; at 1.2 µM -1% | [6]; at 3.7 µM 4% | [6]; [17] 9% | [7]; at 1.2 µM 7% | [7]; at 3.7 µM 55% | [9]; at 1.2 µM -8% | [9]; at 3.7 µM -13% | [9]; at 11.0 µM -9% | [9]; at 33.0 µM 53% | [11]; at 1.2 µM -6% | [11]; at 3.7 µM -13% | [11]; [17] -3% | [11]; at 11.0 µM -18% | [11]; at 33.0 µM 34% | [12]; at 1.2 µM 0% | [12]; at 3.7 µM 0% | [12]; at 11.0 µM 12% | [13]; at 1.2 µM 4% | [13]; at 3.7 µM 2% | [13]; at 11.0 µM 16% | [14]; at 1.2 µM 21% | [14]; at 3.7 µM 65%
active: [1]; at 11.0 µM 73% | [1]; at 33.0 µM 93% | [1]; at 100.0 µM 97% | [2]; at 100.0 µM 96% | [3]; at 100.0 µM 92% | [4]; at 33.0 µM 81% | [4]; at 100.0 µM 98% | [5]; at 33.0 µM 92% | [5]; [18] 97% | [5]; at 50.0 µM 94.6% | [5]; at 100.0 µM 96% | [6]; at 11.0 µM 73% | [6]; at 33.0 µM 94% | [6]; [18] 98% | [6]; at 50.0 µM 96.4% | [6]; at 100.0 µM 99% | [7]; at 11.0 µM 96% | [7]; at 33.0 µM 99% | [7]; at 100.0 µM 99% | [8]; [17] 88% | [8]; [18] 97% | [8]; at 50.0 µM 95.7% | [9]; at 100.0 µM 96% | [10]; [17] 77% | [10]; [18] 99% | [10]; at 50.0 µM 98.8% | [11]; [18] 96% | [11]; at 50.0 µM 92.7% | [11]; at 100.0 µM 95% | [12]; at 33.0 µM 81% | [12]; at 100.0 µM 98% | [13]; at 33.0 µM 86% | [13]; at 100.0 µM 98% | [14]; at 11.0 µM 88% | [14]; at 33.0 µM 95% | [14]; at 100.0 µM 98% | [15]; [17] 73% | [15]; [18] 97% | [15]; at 50.0 µM 97.2% | [16]; at 1.2 µM 89% | [16]; at 3.7 µM 93% | [16]; at 11.0 µM 93% | [16]; at 33.0 µM 95% | [16]; at 100.0 µM 98%

Oc1ccc(N=Nc2ccc(Cl)cc2)cc1
inactive: [1]; at 1.2 µM 3% | [1]; at 3.7 µM 23% | [2]; at 1.2 µM -2% | [2]; at 3.7 µM 7% | [2]; at 11.0 µM 52% | [3]; at 1.2 µM 8% | [3]; at 3.7 µM 12% | [3]; at 11.0 µM 50% | [4]; at 1.2 µM -3% | [4]; at 3.7 µM 4% | [4]; at 11.0 µM 61% | [5]; at 1.2 µM 1% | [5]; at 3.7 µM 30% | [5]; [17] -27% | [6]; at 1.2 µM 8% | [6]; at 3.7 µM 15% | [6]; [17] -13% | [7]; at 1.2 µM 2% | [7]; at 3.7 µM 7% | [7]; at 11.0 µM 60% | [8]; [17] -10% | [9]; at 1.2 µM 25% | [9]; at 3.7 µM 45% | [10]; [17] -6% | [11]; at 1.2 µM 57% | [11]; at 3.7 µM 65% | [12]; at 1.2 µM -1% | [12]; at 3.7 µM 5% | [13]; at 1.2 µM 4% | [13]; at 3.7 µM 2% | [14]; at 1.2 µM 0% | [14]; at 3.7 µM 7% | [15]; [17] 6% | [16]; at 1.2 µM 0% | [16]; at 3.7 µM 3%
active: [1]; at 11.0 µM 97% | [1]; at 33.0 µM 98% | [1]; at 100.0 µM 98% | [2]; at 33.0 µM 99% | [2]; at 100.0 µM 99% | [3]; at 33.0 µM 98% | [3]; at 100.0 µM 97% | [4]; at 33.0 µM 99% | [4]; at 100.0 µM 99% | [5]; at 11.0 µM 94% | [5]; at 33.0 µM 99% | [5]; [18] 99% | [5]; at 50.0 µM 99.5% | [5]; at 100.0 µM 98% | [6]; at 11.0 µM 90% | [6]; at 33.0 µM 99% | [6]; [18] 98% | [6]; at 50.0 µM 98.2% | [6]; at 100.0 µM 99% | [7]; at 33.0 µM 99% | [7]; at 100.0 µM 98% | [8]; [18] 99% | [8]; at 50.0 µM 98.7% | [9]; at 11.0 µM 97% | [9]; at 33.0 µM 99% | [9]; at 100.0 µM 99% | [10]; [18] 99% | [10]; at 50.0 µM 99.5% | [11]; [17] 81% | [11]; at 11.0 µM 94% | [11]; at 33.0 µM 99% | [11]; [18] 99% | [11]; at 50.0 µM 99.2% | [11]; at 100.0 µM 99% | [12]; at 11.0 µM 93% | [12]; at 33.0 µM 99% | [12]; at 100.0 µM 99% | [13]; at 11.0 µM 77% | [13]; at 33.0 µM 99% | [13]; at 100.0 µM 99% | [14]; at 11.0 µM 87% | [14]; at 33.0 µM 99% | [14]; at 100.0 µM 98% | [15]; [18] 99% | [15]; at 50.0 µM 99.4% | [16]; at 11.0 µM 77% | [16]; at 33.0 µM 99% | [16]; at 100.0 µM 97%
